# Measured values published in ChEMBL document CHEMBL1961873, “Compounds: GSK PKIS; Assays: Nanosyn kinase panel” (2012).
# “And” between values parts separate entries of the source, which are not always exact repeats. Identical values can stand only once.
# What was measured:
# [1] = biological target: Tyrosine-protein kinase Fer (Homo sapiens) (UniProt P16591); conditions: at 1 µM
# [2] = biological target: Tyrosine-protein kinase Fes/Fps (Homo sapiens) (UniProt P07332); conditions: at 0.1 µM
# [3] = biological target: Tyrosine-protein kinase Fes/Fps (Homo sapiens) (UniProt P07332); conditions: at 1 µM
# [4] = biological target: Fibroblast growth factor receptor 1 (Homo sapiens) (UniProt P11362); conditions: at 0.1 µM
# Sequence of Fibroblast growth factor receptor 1 (Homo sapiens) (P11362 22-822 limits assumed): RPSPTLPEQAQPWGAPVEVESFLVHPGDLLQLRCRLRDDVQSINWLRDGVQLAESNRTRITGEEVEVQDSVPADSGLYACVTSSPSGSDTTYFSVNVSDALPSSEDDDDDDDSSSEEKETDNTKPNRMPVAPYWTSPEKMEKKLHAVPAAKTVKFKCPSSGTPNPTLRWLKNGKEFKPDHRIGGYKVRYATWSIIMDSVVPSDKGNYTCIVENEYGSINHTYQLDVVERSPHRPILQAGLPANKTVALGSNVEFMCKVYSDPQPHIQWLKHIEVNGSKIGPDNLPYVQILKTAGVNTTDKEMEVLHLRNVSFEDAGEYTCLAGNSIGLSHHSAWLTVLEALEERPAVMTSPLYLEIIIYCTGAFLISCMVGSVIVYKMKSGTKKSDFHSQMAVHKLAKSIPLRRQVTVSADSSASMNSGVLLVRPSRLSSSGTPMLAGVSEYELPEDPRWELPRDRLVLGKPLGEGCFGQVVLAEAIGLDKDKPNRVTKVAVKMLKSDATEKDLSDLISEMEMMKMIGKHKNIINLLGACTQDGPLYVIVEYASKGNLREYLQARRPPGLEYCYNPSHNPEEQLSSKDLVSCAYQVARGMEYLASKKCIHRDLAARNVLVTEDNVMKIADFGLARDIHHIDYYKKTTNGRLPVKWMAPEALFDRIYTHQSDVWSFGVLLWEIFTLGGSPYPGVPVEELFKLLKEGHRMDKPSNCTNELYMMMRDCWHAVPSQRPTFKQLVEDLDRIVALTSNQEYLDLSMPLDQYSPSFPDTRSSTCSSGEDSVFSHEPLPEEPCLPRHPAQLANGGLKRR
# [5] = biological target: Fibroblast growth factor receptor 1 (Homo sapiens) (UniProt P11362); conditions: at 1 µM
# [6] = biological target: Fibroblast growth factor receptor 2 (Homo sapiens) (UniProt P21802); conditions: at 0.1 µM
# Sequence of Fibroblast growth factor receptor 2 (Homo sapiens) (P21802 22-821 limits assumed): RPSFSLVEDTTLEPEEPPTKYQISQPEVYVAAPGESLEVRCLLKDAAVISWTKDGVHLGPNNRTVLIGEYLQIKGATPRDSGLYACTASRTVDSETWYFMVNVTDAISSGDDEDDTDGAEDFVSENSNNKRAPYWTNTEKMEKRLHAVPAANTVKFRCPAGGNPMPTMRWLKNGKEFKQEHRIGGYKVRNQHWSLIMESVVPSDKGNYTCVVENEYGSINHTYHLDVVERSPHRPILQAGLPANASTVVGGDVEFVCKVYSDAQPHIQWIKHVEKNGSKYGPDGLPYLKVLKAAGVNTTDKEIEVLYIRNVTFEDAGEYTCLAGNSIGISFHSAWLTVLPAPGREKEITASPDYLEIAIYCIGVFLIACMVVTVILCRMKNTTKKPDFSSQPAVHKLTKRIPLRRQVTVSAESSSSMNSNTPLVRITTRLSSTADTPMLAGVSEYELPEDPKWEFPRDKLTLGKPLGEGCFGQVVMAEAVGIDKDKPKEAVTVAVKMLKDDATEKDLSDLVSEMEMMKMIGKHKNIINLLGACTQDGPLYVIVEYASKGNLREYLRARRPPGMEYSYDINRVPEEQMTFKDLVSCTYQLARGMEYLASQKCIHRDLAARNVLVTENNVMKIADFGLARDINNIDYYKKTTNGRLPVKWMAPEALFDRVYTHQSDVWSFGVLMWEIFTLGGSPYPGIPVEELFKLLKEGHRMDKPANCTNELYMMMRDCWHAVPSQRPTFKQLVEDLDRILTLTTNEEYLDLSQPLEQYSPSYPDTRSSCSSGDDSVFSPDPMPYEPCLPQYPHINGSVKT
# [7] = biological target: Fibroblast growth factor receptor 2 (Homo sapiens) (UniProt P21802); conditions: at 1 µM
# [8] = biological target: Fibroblast growth factor receptor 3 (Homo sapiens) (UniProt P22607); conditions: at 0.1 µM
# Sequence of Fibroblast growth factor receptor 3 (Homo sapiens) (P22607 23-806 limits assumed): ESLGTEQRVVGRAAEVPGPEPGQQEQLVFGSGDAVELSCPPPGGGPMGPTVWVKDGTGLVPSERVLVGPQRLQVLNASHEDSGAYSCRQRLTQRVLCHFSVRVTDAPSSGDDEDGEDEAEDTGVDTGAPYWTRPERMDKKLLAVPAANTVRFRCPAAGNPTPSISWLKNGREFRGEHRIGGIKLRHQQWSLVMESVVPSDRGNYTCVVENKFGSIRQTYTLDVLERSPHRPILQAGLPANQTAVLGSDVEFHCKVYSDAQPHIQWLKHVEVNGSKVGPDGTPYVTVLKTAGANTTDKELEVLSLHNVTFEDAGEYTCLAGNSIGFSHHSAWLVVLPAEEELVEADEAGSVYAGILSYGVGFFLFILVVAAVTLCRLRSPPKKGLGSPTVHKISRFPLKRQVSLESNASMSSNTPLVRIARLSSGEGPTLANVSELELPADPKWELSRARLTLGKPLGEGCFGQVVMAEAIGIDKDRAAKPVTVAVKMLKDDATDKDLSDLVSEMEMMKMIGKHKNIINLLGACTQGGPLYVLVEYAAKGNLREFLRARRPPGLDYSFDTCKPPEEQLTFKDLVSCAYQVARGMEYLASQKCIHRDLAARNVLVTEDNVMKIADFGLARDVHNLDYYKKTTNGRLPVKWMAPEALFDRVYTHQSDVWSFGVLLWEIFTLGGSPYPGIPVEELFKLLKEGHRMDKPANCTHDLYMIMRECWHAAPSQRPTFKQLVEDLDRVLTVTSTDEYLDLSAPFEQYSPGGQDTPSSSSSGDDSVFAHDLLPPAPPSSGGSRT
# [9] = biological target: Fibroblast growth factor receptor 3 (Homo sapiens) (UniProt P22607); conditions: at 1 µM
# [10] = biological target: Fibroblast growth factor receptor 4 (Homo sapiens) (UniProt P22455); conditions: at 0.1 µM;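 also: values are mean percent inhibition of FGFR4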
# Sequence of Fibroblast growth factor receptor 4 (Homo sapiens) (P22455 22-802 limits assumed): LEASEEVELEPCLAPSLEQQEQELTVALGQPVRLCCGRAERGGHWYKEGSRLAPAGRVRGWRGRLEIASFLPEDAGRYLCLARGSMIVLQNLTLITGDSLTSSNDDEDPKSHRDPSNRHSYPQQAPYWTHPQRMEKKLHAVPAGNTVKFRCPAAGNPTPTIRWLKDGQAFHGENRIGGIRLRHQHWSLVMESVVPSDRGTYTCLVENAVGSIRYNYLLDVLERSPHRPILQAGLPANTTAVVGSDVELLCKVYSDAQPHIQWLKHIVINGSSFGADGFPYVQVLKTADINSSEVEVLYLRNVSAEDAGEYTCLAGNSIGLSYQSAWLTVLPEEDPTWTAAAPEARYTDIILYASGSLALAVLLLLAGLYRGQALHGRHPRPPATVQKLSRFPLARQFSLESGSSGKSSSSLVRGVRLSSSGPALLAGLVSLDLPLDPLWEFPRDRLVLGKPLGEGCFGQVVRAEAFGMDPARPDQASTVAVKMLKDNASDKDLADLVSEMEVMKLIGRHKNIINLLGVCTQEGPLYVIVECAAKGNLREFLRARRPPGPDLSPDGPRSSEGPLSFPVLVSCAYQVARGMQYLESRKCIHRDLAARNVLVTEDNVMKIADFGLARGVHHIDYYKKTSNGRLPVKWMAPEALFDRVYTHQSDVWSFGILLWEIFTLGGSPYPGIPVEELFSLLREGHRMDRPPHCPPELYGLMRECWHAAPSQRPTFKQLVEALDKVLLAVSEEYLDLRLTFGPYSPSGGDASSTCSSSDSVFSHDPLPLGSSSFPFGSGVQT
# Sequence of Tyrosine-protein kinase Fes/Fps (Homo sapiens) (P07332 whole entry): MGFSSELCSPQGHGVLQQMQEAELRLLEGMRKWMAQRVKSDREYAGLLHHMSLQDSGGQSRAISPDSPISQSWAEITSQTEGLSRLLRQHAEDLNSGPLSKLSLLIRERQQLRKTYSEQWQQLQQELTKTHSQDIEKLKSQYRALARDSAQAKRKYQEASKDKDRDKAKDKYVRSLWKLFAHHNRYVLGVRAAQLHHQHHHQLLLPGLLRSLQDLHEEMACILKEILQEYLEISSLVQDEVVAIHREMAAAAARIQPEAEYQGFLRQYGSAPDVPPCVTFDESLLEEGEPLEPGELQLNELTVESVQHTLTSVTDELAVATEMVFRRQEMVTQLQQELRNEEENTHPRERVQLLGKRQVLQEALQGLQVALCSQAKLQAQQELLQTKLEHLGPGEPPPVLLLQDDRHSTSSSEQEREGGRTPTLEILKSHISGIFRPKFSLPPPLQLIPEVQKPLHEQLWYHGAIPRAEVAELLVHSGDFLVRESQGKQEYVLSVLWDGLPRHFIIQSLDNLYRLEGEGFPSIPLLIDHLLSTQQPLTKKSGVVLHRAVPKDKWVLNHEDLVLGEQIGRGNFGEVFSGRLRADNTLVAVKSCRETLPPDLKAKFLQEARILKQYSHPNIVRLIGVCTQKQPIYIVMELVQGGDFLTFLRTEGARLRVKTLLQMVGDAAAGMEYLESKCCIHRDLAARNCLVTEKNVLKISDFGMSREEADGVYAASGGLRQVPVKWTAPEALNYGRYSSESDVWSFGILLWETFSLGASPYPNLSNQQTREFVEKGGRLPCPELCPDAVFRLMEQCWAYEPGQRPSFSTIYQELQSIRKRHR
# Sequence of Tyrosine-protein kinase Fer (Homo sapiens) (P16591 whole entry, looked up): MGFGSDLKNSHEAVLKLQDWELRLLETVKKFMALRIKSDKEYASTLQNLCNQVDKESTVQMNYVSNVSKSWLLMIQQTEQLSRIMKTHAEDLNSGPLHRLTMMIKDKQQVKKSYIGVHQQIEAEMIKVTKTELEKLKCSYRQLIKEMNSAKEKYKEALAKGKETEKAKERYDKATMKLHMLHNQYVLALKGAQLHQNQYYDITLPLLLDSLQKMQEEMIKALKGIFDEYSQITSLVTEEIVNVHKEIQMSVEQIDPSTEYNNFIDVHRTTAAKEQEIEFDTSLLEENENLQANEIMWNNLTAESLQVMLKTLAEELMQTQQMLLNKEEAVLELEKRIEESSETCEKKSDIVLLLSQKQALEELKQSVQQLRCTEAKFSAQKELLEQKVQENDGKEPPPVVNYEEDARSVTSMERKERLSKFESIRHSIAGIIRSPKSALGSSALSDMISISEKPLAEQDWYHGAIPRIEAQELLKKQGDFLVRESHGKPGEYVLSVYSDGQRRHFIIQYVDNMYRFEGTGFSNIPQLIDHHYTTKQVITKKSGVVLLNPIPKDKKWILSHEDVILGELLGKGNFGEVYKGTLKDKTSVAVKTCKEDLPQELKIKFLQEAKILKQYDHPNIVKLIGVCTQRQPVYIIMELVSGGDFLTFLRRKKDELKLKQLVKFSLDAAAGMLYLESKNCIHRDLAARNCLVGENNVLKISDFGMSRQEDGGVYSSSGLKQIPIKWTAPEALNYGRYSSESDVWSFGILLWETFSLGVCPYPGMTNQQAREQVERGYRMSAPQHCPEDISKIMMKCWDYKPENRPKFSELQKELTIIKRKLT
SMILES,inhibition [1],inhibition [2],inhibition [3],inhibition [4],inhibition [5],inhibition [6],inhibition [7],inhibition [8],inhibition [9],inhibition [10]
Nc1nonc1-c1nc2cnccc2n1C1CC1,0.34% and 3.05%,2.84% and 0.98%,3.51% and 0.87%,13.1% and 2.25%,8.28% and -2.04%,5.07% and -2.09%,8.58% and -2.64%,7.58% and 1.46%,8.03% and -1.3%,0.52% and -4.76%
COc1cc2c(cc1Nc1nc(Nc3cccc(F)c3C(N)=O)c3cc[nH]c3n1)N(C(=O)CN1CCN(C(C)C)CC1)CC2,53.2%,14%,59.2%,11.4%,2.78%,5.89%,0.93%,7.88%,3.19%,1.09%
CN1CCC(n2cnc(-c3ccc(F)cc3)c2-c2ccnc(NCCO)n2)CC1,7.14%,2.72%,3.24%,3.14%,-2.05%,3.73%,6.49%,7.57%,5.67%,-1.01%
CCS(=O)(=O)c1ccc(OC)c(Nc2ncc(-c3cccc(F)c3)o2)c1,8.9%,4.72%,4.79%,12.7%,46.2%,40.5%,69.8%,52.9%,77.3%,5.31%
O=C(O[C@H]1CN[C@H](C#Cc2cc3ncnc(Nc4ccc5c(ccn5Cc5cc(F)ccc5F)c4)c3s2)C1)N1CCOCC1,5.55%,3.3%,3.52%,-0.06%,2.23%,3.95%,4.22%,5.33%,3.1%,-1.92%
O=C1Nc2ccccc2/C1=C1\CCc2cc(O)ccc21,22.1%,4.19%,6.81%,8.16%,23.5%,9.87%,31.3%,10.3%,30.9%,-1.94%
COc1ccccc1-c1cc(/C=C2\C(=O)Nc3ncc(Br)cc32)cc(Br)c1O,9.31%,3.24%,4.41%,3.85%,14%,6.66%,18%,8.55%,14%,-0.86%
COc1cc(N2CCN(C(C)C)CC2)ccc1Nc1nc(Nc2cccc(F)c2C(=O)O)c2cc[nH]c2n1,75.6%,18.5%,63.7%,2.19%,6.27%,7.3%,9.34%,4.65%,8.48%,-2.62%
OCCCNc1nccc(-c2c(-c3ccc(F)cc3)nn3cc(C(F)(F)F)ccc23)n1,2.56%,1.95%,2.62%,6%,6.47%,0.64%,3.29%,2.01%,1.53%,1.17%
COc1cc(Nc2ncc(-c3ccccc3)o2)cc(OC)c1,3.14%,3.89%,3.89%,2.6%,7.89%,3.62%,11.7%,1.91%,10.2%,-1.24%
CN(C)CCNC(=O)Nc1ccc(N(C)c2ccnc(Nc3ccc(CS(C)(=O)=O)cc3)n2)cc1,12.4%,3.36%,6.7%,27.9%,9.1%,5.38%,8.82%,6.17%,5.98%,1.63%
COc1ccc2ncn(-c3cc(O[C@H](C)c4ccccc4C(F)(F)F)c(C(N)=O)s3)c2c1,3.58%,-0.21%,0.25%,1.11%,-0.51%,-2.58%,5.48%,0.12%,3.58%,0.21%
COC(=O)Nc1nc2ccc(Oc3ccc(NC(=O)Nc4cc(C(F)(F)F)ccc4F)cc3)cc2s1,6.3%,0.15%,0.99%,4.86%,16.9%,2.26%,29.7%,5.73%,11.5%,0.42%
CC1(C)CC(n2cnc(-c3ccc(F)cc3)c2-c2ccnc(N)n2)CC(C)(C)N1,0.17%,-0.11%,-0.76%,6.46%,1.68%,-0.84%,-0.31%,1.59%,1.55%,-1.33%
CNC(=O)c1cncc(/C=C/c2ccccc2C)c1,4.88%,2.38%,1.6%,4.11%,3.14%,2.42%,4.95%,6.04%,4.39%,0.55%
c1ccc(-c2n[nH]cc2-c2ccnc(-c3ccc(OCCn4ccnc4)cc3)c2)nc1,1.84%,-0.05%,-0.73%,-3.47%,3.09%,0.47%,2.51%,1.79%,4.74%,1.45%

SMILES,inhibition [1],inhibition [2],inhibition [3],inhibition [4],inhibition [5],inhibition [6],inhibition [7],inhibition [8],inhibition [9],inhibition [10]
COc1ccc(Nc2ncc(-c3ccccc3)o2)cc1OC,4.34%,0.6%,3.66%,-3.4%,5.44%,1.29%,19.4%,2.32%,13.2%,0.41%
CN1CCC(C(=O)Nc2n[nH]c3nc(-c4ccc(O)cc4)c(Br)cc23)CC1,5.19% and 5.02%,2.73% and 2.03%,2.01% and 1.81%,-1.64% and 2.05%,-0.75% and 5.39%,-0.3% and 14.5%,2.81% and 5.43%,1.48% and 6.04%,1.79% and 4.41%,6.09%
O=C(Nc1n[nH]c2nnc(-c3cccnc3)cc12)C1CC1,0.68%,-0.26%,-1.66%,-0.17%,-1.08%,-0.85%,-0.69%,0.05%,1.8%,2.02%
Fc1ccc(Nc2nccc(-c3c(-c4ccc(C(F)(F)F)cc4)nn4ncccc34)n2)cc1F,4.28%,3.21%,3.35%,7.42%,4.6%,5.3%,6.72%,6.52%,4.25%,-0.65%
COC(=O)Nc1nc2cc(Oc3ccc(NC(=O)Nc4ccccc4)cc3)ccc2[nH]1,3.19%,1.46%,1.32%,-5.22%,1.47%,1.69%,4.03%,5.75%,3.54%,0.83%
FC(F)(F)CNc1nccc(-c2cnn3ncccc23)n1,0.92%,2.11%,1.66%,4.83%,2.89%,4.25%,3.09%,3.73%,2.58%,1.62%
CNC(=O)c1sc(-n2cnc3cc(OC)c(OC)cc32)cc1OCc1ccccc1C(F)(F)F,5.74%,3.32%,3.26%,-4.6%,7.69%,4.22%,7.4%,2.02%,7.23%,0.59%
Cc1ccc(-c2cc3c(NC(=O)C4CC4)ncnc3o2)cc1,6.82%,4.78%,7.73%,7.46%,5.81%,6.04%,10.7%,5.42%,5.53%,1.15%
c1cnn2ncc(-c3ccnc(NCCCN4CCOCC4)n3)c2c1,1.85%,2.2%,5.72%,1.29%,2.22%,1%,3.87%,3.61%,1.83%,-0.18%
COc1cc(N2CCN(C(C)C)CC2)ccc1Nc1nc(Nc2cccc3ncccc23)c2cc[nH]c2n1,44.4%,0.44%,10%,-4.53%,-4.83%,-2.09%,1.97%,0.3%,0.87%,0.6%
CN1CCN(Cc2ccc(-c3cc4ncnc(Nc5ccc(OCc6cccc(F)c6)c(Cl)c5)c4s3)o2)CC1,7.48% and 15.1%,2.89% and 4.05%,6.42% and 6.83%,2.24% and 7.51%,2.3% and 1.47%,3.18% and 3.5%,4.91% and 4.73%,3.81% and 6.54%,2.58% and 3.34%,0.04% and -5.98%
CCn1c(-c2nonc2N)nc2cncc(C(=O)NCCNC)c21,3.14%,4.48%,4.8%,2.05%,4.72%,3.81%,5.33%,2%,5.02%,0.72%
CCCNc1cccc(-n2ncc3c(N/N=C/c4ccncc4)ncnc32)c1,9.15%,2.38%,5.6%,0.48%,3.31%,2.19%,19.4%,0.74%,8.88%,-1.49%
CS(=O)(=O)Nc1ccc(-c2ccc3c(NC(=O)C4CC4)n[nH]c3c2)cc1,11.5%,2.68%,4.38%,6.04%,6.36%,3.37%,8.17%,6.11%,5.97%,-2.39%
CCOc1ccc2c(-c3ccnc(Nc4cc(OC)cc(C(F)(F)F)c4)n3)cnn2n1,8.05%,0.16%,0.05%,4.3%,-0.38%,-1.84%,3.9%,1.13%,2.09%,0.25%
